# Source: PubChem BioAssay
# Six1-Eya2 inh – qHTS Assay for Inhibitors of the Six1/Eya2 Interaction; activity change, % (concentration not given with the values); AlphaScreen GST-Six1/His-Eya2 binding, biochemical; hits give low values; 360,000 compounds, 0.56% hits
#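 Six1/Eya2 binding was read as AlphaScreen signal after compounds were pinned into GST-Six1 plus His-tagged Eya2 (5X stock 250/500 nM) in pH 8.0 Tris/NaCl/TCEP buffer, beads added, then incubated 1 h, 37 C, dark.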
# JMJD2E inh – qHTS Assay for Inhibitors of Human Jumonji Domain Containing 2E (JMJD2E); Lysine-specific demethylase 4E (Homo sapiens), B2RXH2; JMJD2E catalytic domain, FDH-coupled NADH fluorescence (FDH is formaldehyde dehydrogenase); 230,000 compounds, 1.6% hits; Potency, µM (titrated, usually from 57.1 µM), actives largely listed as inhibitors; AID 2147, 2009; active = well fitted inhibition curve with a large enough effect, not every such curve was filed as active; inconclusive = small, poorly fitted or top-dose-only effect, or another doubt; inactive = no such curve, though single readings can be large or run the other way; note: nearly all actives have a fitted effect of over 50% in size
# L3MBTL1 inh – qHTS Assay for the Inhibitors of L3MBTL1. AlphaScreen L3MBTL1–H3K9me1 peptide binding. Lethal(3)malignant brain tumor-like protein 1 (Homo sapiens), Q9Y468. 230,000 compounds, 0.66% hits. Potency, µM (titrated, usually from 57.1 µM), usual class: inhibitors; active = well fitted inhibition curve with a large enough effect; inconclusive = small, poorly fitted or top-dose-only effect; inactive = no such curve, though single readings can be large or run the other way; note: nearly all actives have a fitted effect of over 60% in size
# Target sequence (Q9Y468 whole entry, looked up): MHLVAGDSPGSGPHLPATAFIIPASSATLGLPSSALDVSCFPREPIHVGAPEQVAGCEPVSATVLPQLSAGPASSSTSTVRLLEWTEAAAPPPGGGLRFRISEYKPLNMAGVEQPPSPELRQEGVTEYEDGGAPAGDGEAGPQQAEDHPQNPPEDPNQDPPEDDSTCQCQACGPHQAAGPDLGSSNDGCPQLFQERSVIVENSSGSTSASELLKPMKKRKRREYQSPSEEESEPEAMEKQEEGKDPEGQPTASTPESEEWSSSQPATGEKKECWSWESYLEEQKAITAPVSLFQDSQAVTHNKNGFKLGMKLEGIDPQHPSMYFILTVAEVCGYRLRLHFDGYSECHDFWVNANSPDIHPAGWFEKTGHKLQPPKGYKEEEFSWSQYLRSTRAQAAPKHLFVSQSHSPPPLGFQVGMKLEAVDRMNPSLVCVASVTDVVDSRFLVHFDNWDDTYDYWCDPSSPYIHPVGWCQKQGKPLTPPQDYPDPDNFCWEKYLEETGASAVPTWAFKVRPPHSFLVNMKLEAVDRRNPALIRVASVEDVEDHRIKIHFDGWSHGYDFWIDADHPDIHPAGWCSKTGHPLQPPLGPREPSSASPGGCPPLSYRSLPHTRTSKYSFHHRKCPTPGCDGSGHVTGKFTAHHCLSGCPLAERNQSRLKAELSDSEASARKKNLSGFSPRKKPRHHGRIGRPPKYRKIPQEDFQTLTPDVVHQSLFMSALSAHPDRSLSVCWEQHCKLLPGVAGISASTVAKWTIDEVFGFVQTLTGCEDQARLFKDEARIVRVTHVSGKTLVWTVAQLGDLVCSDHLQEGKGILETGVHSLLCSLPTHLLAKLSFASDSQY
#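 First, the protein-peptide complex forms for 30 min at room temperature (L3MBTL1 50 nM, biotinylated H3K9me1 peptide 75 nM). Next, compounds are pin-transferred and incubated 30 min. Finally, AlphaScreen beads are added and read after 30 min.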
# CtBP-E1A blk – qHTS Assay for Inhibitors of the CtBP/E1A Interaction; AID 651724, 2012; AlphaScreen GST-E1A/His-CtBP binding, 1536-well; hits give low values; CtBP / adenovirus E1A interaction (AlphaScreen); activity change, % (concentration not given with the values); 340,000 compounds, 0.49% hits
#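 Protein mix (5X: 125 nM each GST-E1A, His-CtBP) was incubated with pinned compound 2 h at 37 deg C in dark, in 50 mM Tris pH 8.0 buffer with 300 mM NaCl. Glutathione donor and nickel acceptor beads followed; AlphaScreen signal read after 1 h.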
# A number is an active result; n = inactive; u = inconclusive; x = no result shown; ! = a repeat was not active; [ ] = dose if it differs, or a comment. Only a selection was taken, and hits are over-represented in it overall. Cut-off read from the data, not from the text of the source, unless noted: active = activity change below about -65%; inconclusive = mostly about -30% to -63%; inactive = weaker than that.
SMILES,Six1-Eya2 inh,JMJD2E inh,L3MBTL1 inh,CtBP-E1A blk
O=C(O)C(O)c1ccccc1 (stereo not drawn),n,n,n,n
Nc1c(SCCC(=O)O)ccc2c1C(=O)c1ccccc1C2=O,-67,x,x,n
Cc1ccccc1NC(=O)CSc1nnc(-c2ccco2)c(-c2ccco2)n1,u,u,n,n
O=C(N/N=C\c1c(O)ccc2ccccc12)c1ccc(O)cc1,-65.0,x,n,u
CCC(=O)N1CCc2cc(Br)cc(S(=O)(=O)CCC(=O)N(CC)CC)c21,n,n,n,n
CC(C)(C)Cc1c(-c2ccc(Cl)cc2)nc2c(Cl)cc(C(F)(F)F)cn12,n,x,x,n
COc1cc(/C=C(\C#N)c2nc3ccc(C)cc3[nH]2)c([N+](=O)[O-])cc1OC,n,n,n,n
COc1cc(C(=S)N2CCOCC2)cc(OC)c1OC(=O)c1ccccc1Cl,n,x,x,n
O=C1C(Nc2ccc(O)cc2)=C/C(=N/S(=O)(=O)c2cccs2)c2ccccc21,-77,n,13µM,u
COc1cccc(NS(=O)(=O)c2ccc3c(c2)C2C=CCC2C(c2ccc(C(=O)O)cc2)N3)c1 (stereo not drawn),u,u,10µM,n
Cc1cccc(NC(=O)CNC(=O)Cn2ncc(Cl)c(Cl)c2=O)c1C,n,x,31.6µM,n
COc1cc(/C=N/Nc2nncn2N)ccc1OCc1c(C)no[n+]1[O-],n,0.5µM,n,n
NNC(=O)c1cc(O)c(O)c(O)c1,n,u,0.56µM,x
Cc1ccc(C(=O)OCC(=O)c2ccc(CC(=O)N3CCOCC3)s2)cc1C,n,x,u,n
CC(C)C[C@@H](CC(=O)N[C@@H](CCC(=O)O)CC(=O)O)NC(=O)[C@@H]1CNCC[C@H]1NC(=O)C[C@H](CCCN)NC(=O)C[C@H](Cc1ccccc1)NC(=O)[C@@H]1CNCC[C@H]1N,x,n,x,x
CCOP(=O)(OCC)/C(C#N)=C/c1ccc([N+](=O)[O-])cc1,n,8.9µM,n,n
COc1cc(CNc2ccc(N3CCCC3)cc2)cc(Cl)c1OC,u,14µM,u,u
CCOC(=O)c1ccc(NC(=O)CSc2nc(N)c(NC(=O)c3ccc(Br)o3)c(=O)[nH]2)cc1,-79.4,x,x,u
Cc1cccc(S(=O)(=O)c2c(N)n(/N=C/c3ccccc3)c3nc4ccccc4nc23)c1,n,u,x,n
O=C(O)c1ccc2nc(-c3ccco3)c(-c3ccco3)nc2c1,u,n,2.2µM,n
CCCCn1c(N)c(N(CCOC)C(=O)c2ccc(C)c(S(=O)(=O)N3CCCCC3)c2)c(=O)[nH]c1=O,n,x,n,n
CC(C)c1ccccc1NC(=O)CNCCc1ccc(C(F)(F)F)cc1,n,3.2µM,x,x
Cc1ccc(NC2=C/C(=N\S(=O)(=O)c3cccs3)c3ccccc3C2=O)c(C)c1,-84,n,3.2µM,-85
COc1cc(NS(=O)(=O)c2ccc(Nc3nc(-c4ccccn4)cs3)cc2)nc(OC)n1,-79,n,n,-76
Oc1cc2c(c(Cl)c1O)CCNC[C@H]2c1ccccc1,x,13µM,x,x
SMILES,Six1-Eya2 inh,JMJD2E inh,L3MBTL1 inh,CtBP-E1A blk
COc1cc2cc(Oc3ccc4ccc(=O)oc4c3)c(=O)oc2cc1O[C@@H]1O[C@H](CO)[C@@H](O)[C@H](O)[C@H]1O,n,x,32µM,n
Oc1ccccc1C(Nc1nccs1)c1ccc2cccnc2c1O (stereo not drawn),-77,u,u,-93
Cc1ccc(/C=c2/sc3n(c2=O)CCCN=3)o1,n,u,n,n
Cc1ccc(NC(=S)N=Nc2c(O)[nH]c3ccccc23)cc1,n,n,n,n
O=C(Cn1c(=O)c2sccc2n(Cc2cccc([N+](=O)[O-])c2)c1=O)NCCc1ccccc1,n,n,n,n
C=CCOc1c(Cl)cc(CNc2ccc(C)c(Cl)c2)cc1OC,x,n,x,x
CC1(OC(=O)C2CCCC2)C(=O)C=C2C=C(c3ccsc3)N(c3ccc(CO)cc3)C=C2C1=O (stereo not drawn),x,n[11.4 µM],x,x
CC1=C(C(=O)N2CCOCC2)CC(CC(=O)NCc2ccco2)C(=O)N1CCC1=CCCCC1 (stereo not drawn),n,x,x,n
CC(C)C[C@H](NC(=O)c1[nH]cnc1C(=O)Nc1ccc(CNC(=O)OC(C)(C)C)cc1)C(=O)OC(C)(C)C,n,n,x,n
c1ccc(CN2CCN(CCCNc3ccc4nnc(-c5ccccc5)n4n3)CC2)cc1,-69,n,n,n
COc1ccc(/C=C2\C(=O)N(c3c(Cl)cc(Cl)cc3Cl)N=C2NC(=O)c2cccc([N+](=O)[O-])c2)cc1,-79,n,n,n
O=C(O)c1ccc(NS(=O)(=O)c2ccsc2C(=O)O)cc1,x,n,x,x
COc1ccc(S(=O)(=O)N2CCCCC2)cc1NC(=O)CN(Cc1ccco1)Cc1ccco1,n,x,n,n
CCn1c(SCC(=O)N/N=C/C=C\c2ccco2)nc2ccccc21,n,u,32µM,n
O=C(N/N=C/c1cc([N+](=O)[O-])ccc1O)c1cccc2cc[nH]c12,-70,u,n,-93
COc1ccc(-c2nc(-c3ccccc3)c(NC(C)(C)C)o2)cc1,x,n,x,x
O=[N+]([O-])c1cnccc1Nc1ccc(F)cc1,n,n,n,n
CCOC(=O)c1cc[n+](CC(=O)c2ccc(F)cc2)cc1,n,32µM,n,n
CCOc1cc(/C=N/NC(=O)c2cccs2)cc([N+](=O)[O-])c1O,-87,n,n,x
Cc1nc(C)c(C(=O)N/N=C/c2cc(Br)ccc2O)s1,u,22.4µM,x,-83.9
O=C(O)c1cc(Br)ccn1,u,18µM,x,n
COc1ccc(/C=C\c2nc(=O)c3ccccc3o2)cc1,n,n,x,-69
CC[C@]12c3[nH]c4cc(-c5ccco5)ccc4c3CCN1C(=O)[C@@H](CC(=O)NCCC1=CCCCC1)C[C@@H]2C(=O)N1CCN(C(=O)c2ccco2)CC1,n,x,20µM,n
O=C(NNC(=O)c1cc(O)c(O)c(O)c1)NC1CCCCC1,n,7.1µM,n,n
Nn1cnnc1N/N=C\c1ccc(-c2ccccc2[N+](=O)[O-])o1,u,4.5µM,n,n
SMILES,Six1-Eya2 inh,JMJD2E inh,L3MBTL1 inh,CtBP-E1A blk
O=[N+]([O-])c1ccc(/C([O-])=C(/C(=S)NCc2ccco2)[n+]2ccccc2)cc1,n,14µM,u,n
Cc1ccc(Cl)cc1NC1=C/C(=N\S(=O)(=O)c2cccs2)c2ccccc2C1=O,-74!,u,x,-78
O=C(O)CC/C(=C\c1cc([N+](=O)[O-])ccc1Cl)c1nc2ccccc2s1,n,n,n,n
Cc1ccc2ccc(C(Nc3ccccn3)c3ccccc3)c(O)c2n1 (stereo not drawn),n,u,n,n
CCN1CCCC1CN(Cc1cc2ccc(C)cc2[nH]c1=O)C(=S)Nc1ccc(F)cc1 (stereo not drawn),n,n,n,n
O=C(N/N=C/c1ccccc1O)c1ccncc1,-92,x,u,-92
CC(C)C(C(=O)O)N1C(=O)/C(=C/C=C/c2ccco2)SC1=S (stereo not drawn),-69,u,1.8µM,n
Cc1cc(CNC(=O)[C@@H]2C[C@H]2[C@@H](NP(=O)(c2ccccc2)c2ccccc2)c2ccccc2)nn1C,x,n,x,x
O=C(O)c1ccc2cccnc2c1O,n,n,n,n
O=C(CSc1nc(-c2ccc(F)cc2)nc2c1Cc1ccccc1O2)Nc1ccc(C(=O)O)cc1,n,u,5µM,n
